From PubChem BioAssay
NSD2 inh = blocks human histone methyltransferase NSD2 | inhibition, % at 12.5 µM | O96028 | hit rate 0.54% among 310,000 | NSD2 peptide methylation, AlphaScreen, 120 min; in the data active = inhibition above about 50%
Target sequence (O96028 whole entry, looked up): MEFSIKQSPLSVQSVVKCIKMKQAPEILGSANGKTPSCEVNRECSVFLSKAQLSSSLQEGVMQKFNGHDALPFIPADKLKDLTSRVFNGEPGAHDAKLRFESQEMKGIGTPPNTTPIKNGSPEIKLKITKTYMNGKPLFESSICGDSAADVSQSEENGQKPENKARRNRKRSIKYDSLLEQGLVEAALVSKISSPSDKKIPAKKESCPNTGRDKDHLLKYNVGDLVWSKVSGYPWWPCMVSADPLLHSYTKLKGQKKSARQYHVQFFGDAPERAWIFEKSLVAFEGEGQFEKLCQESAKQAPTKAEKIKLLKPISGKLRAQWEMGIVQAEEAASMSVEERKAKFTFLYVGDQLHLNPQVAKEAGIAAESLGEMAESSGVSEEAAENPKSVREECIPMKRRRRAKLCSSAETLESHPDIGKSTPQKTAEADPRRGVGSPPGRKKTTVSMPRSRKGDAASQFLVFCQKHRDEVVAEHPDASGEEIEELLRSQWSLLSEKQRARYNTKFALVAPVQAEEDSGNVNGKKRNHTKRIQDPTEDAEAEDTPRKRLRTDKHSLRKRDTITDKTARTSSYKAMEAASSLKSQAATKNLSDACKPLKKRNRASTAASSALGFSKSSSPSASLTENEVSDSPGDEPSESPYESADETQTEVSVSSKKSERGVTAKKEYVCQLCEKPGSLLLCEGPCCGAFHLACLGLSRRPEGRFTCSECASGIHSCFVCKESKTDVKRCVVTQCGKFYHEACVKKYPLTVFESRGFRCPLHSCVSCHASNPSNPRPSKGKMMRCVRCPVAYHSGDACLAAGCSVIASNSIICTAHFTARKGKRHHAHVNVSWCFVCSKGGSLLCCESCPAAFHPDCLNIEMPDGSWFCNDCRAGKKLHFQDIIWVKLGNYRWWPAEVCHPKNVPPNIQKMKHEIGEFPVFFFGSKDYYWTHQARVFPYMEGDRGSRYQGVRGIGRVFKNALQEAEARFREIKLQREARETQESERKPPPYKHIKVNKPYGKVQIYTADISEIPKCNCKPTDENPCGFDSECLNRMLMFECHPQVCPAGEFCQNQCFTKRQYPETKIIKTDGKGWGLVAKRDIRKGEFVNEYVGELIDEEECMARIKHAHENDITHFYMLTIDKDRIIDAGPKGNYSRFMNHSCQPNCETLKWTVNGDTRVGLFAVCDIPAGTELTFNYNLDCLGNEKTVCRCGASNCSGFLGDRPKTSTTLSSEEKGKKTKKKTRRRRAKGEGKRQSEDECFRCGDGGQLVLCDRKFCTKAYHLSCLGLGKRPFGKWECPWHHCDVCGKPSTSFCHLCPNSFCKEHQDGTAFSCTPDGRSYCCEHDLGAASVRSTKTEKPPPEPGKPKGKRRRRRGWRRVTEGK
CDK5 inh = inhibitors of human CDK5/p35 kinase. Q00535+Q15078. Recombinant CDK5/p35, ADP-Glo luminescence, 60 min. inhibition, % at 10 µM. hit rate 0.01% among 330,000. AID 488839;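 active = highest replicate inhibition of at least 50% and at least 75% of replicates reaching 50%; inconclusive = only one of the two criteria met; inactive = both criteria failed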;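 note: plate controls were DMSO neutral control for no effect and GW8510 at 10 µM for full effect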
ALR inh = blocks human ALR sulfhydryl oxidase activity | inhibition, % (concentration not given with the values) | P55789 | purified ALR, DTT oxidation, H2O2 HRP-luminol luminescence | hit rate 3.8% among 290,000 | AID 485317;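 active = mean replicate inhibition above about 79%, with every replicate also reaching it, limit read from the data; inconclusive = only one of the two criteria met; inactive = mean below limit and not every replicate reaching it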
Casp6 inh = caspase-6 (human) enzyme inhibition | P55212 | purified caspase-6, Z-VEID-R110 cleavage fluorescence | inhibition, % at 12.5 µM | AID 686996 | hit rate 0.53% among 350,000;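 active = mean inhibition across replicates at least about 35%, with every replicate also reaching that limit, limit read from the data; inconclusive = only one of the two criteria met; inactive = neither criterion met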;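 note: 0% = median of neutral control wells and 100% = no fluorescence left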
N-glyco inh = blocks N-linked glycosylation in D54 reporter cells | AID 588692 | D54 ERlucT glycosylation luciferase reporter, 24 h; percent of 100 nM tunicamycin response | hit rate 0.23% among 360,000 | reporter increase, % at 12.5 µM;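 active = mean luciferase reporter signal, scaled so untreated is 0 and the glycosylation-blocking control 100, at or above a set limit in every replicate; inconclusive = mean reaches the limit but not every replicate does; inactive = mean below the limit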;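 note: luciferase carries N-glycosylation sites so blocking glycosylation raises the light; 0% = median of neutral control wells and 100% = median of 100 nM tunicamycin wells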
SUMO Mot1 rescue = blocks SUMOylation pathway, rescuing yeast Mot1-301 growth | S. cerevisiae Mot1-301 growth rescue, ATP luminescence, 38.5C; percent above DMSO median, 100 means doubled | hit rate 1% among 320,000 | AID 2716 | growth rescue, % at 18.8 µM;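 active = every valid replicate shows activation above 250% relative to neutral control wells; inactive = the rest, any valid replicate at or below 250%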;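 note: OY570 slx delta 5 strain wells were the positive control but not used for scaling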
An asterisk follows results filed as active; ? = inconclusive; . = no result shown. Compounds with a hit are over-represented: about 3.9% of the library has one in this group of screens.

SMILES	NSD2 inh	CDK5 inh	ALR inh	Casp6 inh	N-glyco inh	SUMO Mot1 rescue
O=C(c1cccc(S(=O)(=O)N2CCc3ccccc3C2)c1)N1CCN(c2ccc(O)cc2)CC1	3.0	-0.2	94.6*	0.9	-1.3	11.8
O=[N+]([O-])c1ccc(/C([O-])=C(/C(=S)Nc2ccccc2F)[n+]2ccccc2)cc1	.	-2.1	-1.8	-0.9	-2.0	76.0
CCOC(=O)c1c(CCl)nc2ccccc2c1-c1ccccc1	4.7	1.4	95.5*	2.3	-1.3	88.4
COc1cc(/C=N/NC(=S)Nc2cccc(C(=O)O)c2)ccc1O	-0.5	0.7	99.0*	6.3	1.2	3.8
CCN(CC)CCNc1ccc(CO)c2oc3ccccc3c(=O)c12	19.2	.	.	-5.9	43.4*	.
COC(=O)[C@@H]1[C@@H](CO)[C@@H]2Cn3c(ccc(/C=C/c4ccccc4)c3=O)[C@@H]2N1C(=O)C1CCCC1	.	.	.	-0.9	.	.
CN(CCOc1ccccc1)C(=O)CCc1c[nH]c2ccccc12	5.6	-1.4	96.0*	2.9	-0.6	-2.9
CCN(CCCNC(=O)c1c(C)cc(=O)oc1C)c1ccccc1	3.1	1.1	98.9*	.	-2.8	-6.4
CC(=O)C1=C(O)C(=O)N(c2ccc(Br)cn2)C1c1ccc(Br)cc1 (configuration not stated)	7.1	-1.5	97.1*	6.5	16.1	-17.5
O=c1c(O)c(-c2ccc(O)cc2)oc2cc(O)cc(O)c12	.	2.2	46.8	6.2	-4.9	-6.0
O=C(c1ccncc1)N1CCCCN2[C@H](C1)[C@H](c1ccc(C#Cc3ccccn3)cc1)[C@@H]2CO	.	.	.	36.6*	.	.
CCOc1ccc2nc(NC(=O)CS(=O)(=O)c3ccccc3)sc2c1	-0.6	0.0	-21.8	.	-3.1	15.7
CC(=O)Nc1ccc(Nc2ccccc2)cc1	0.9	-3.2	98.8*	-4.1	-1.0	-1.5
O=C(O)c1cccc(COc2ccc3c(c2)CCC3)c1	1.2	3.4	90.7*	5.2	-10.1	2.8
COC(=O)c1ccc(CSc2nc(C(F)(F)F)c3c(c2C#N)CCC3)o1	-7.2	0.0	98.0*	.	1.2	-16.3
Cc1cccc(Nc2nc(N)c([N+](=O)[O-])c(NCCO)n2)c1	2.7	18.2	-11.4	6.3	2.6	1.4
Cc1ccc(S(=O)(=O)N(C)C[C@H]2OCCCC[C@H](C)Oc3ccc(NC(=O)NC(C)C)cc3C(=O)N([C@H](C)CO)C[C@@H]2C)cc1	.	.	.	-0.6	.	.
COc1ccc(/C=N/NC(=S)Nc2cccc(C(=O)O)c2)cc1	-1.5	-0.3	31.2	11.4	-2.3	-5.0
Cc1ccc(-c2cc(-c3n[nH]c(=S)o3)c3ccccc3n2)cc1	11.2	0.0	98.3*	0.9	0.9	13.2
CCOc1ccc(-c2nc(CSc3nncs3)cs2)cc1OC	0.9	1.0	94.4*	.	-1.0	3.4
Cc1cc(CNC(=O)C2CCC(=O)N(Cc3cccc(C(F)(F)F)c3)C2)no1 (configuration not stated)	-2.1	2.5	1.3	3.9	0.8	-18.8
CC(=O)Nc1cccc(NC(=O)c2cccc(-c3ccc(O)cc3)c2)c1	0.6	0.0	98.5*	3.5	11.0	-3.0
CCOC(=O)c1cc2[nH]c3ccccc3c2[n+](-c2ccc([N+](=O)[O-])cc2)c1N	3.4	0.1	-48.1	.	46.1*	0.8
CC(=O)N(C)C[C@H]1Oc2cc(C#CCC(C)C)ccc2S(=O)(=O)N([C@@H](C)CO)C[C@@H]1C	.	.	.	-0.5	.	.
NC(=O)C1CCN(C(=O)N2c3ccccc3Sc3ccccc32)CC1	9.5	-0.8	80.0*	-0.1	-1.8	13.7
SMILES	NSD2 inh	CDK5 inh	ALR inh	Casp6 inh	N-glyco inh	SUMO Mot1 rescue
CCNc1nc(CSc2ccccc2)nc2sc(C)c(C)c12	2.0	-1.5	82.8*	.	-4.2	-24.4
C[C@H]1CN([C@@H](C)CO)C(=O)c2cccc(NS(=O)(=O)c3cccs3)c2O[C@@H]1CN(C)Cc1ccc(C(=O)Nc2ccccc2N)cc1	.	.	.	-3.6	.	.
CCOC(=O)c1nc2ccccc2c(C)c1C	-2.3	3.2	.	1.9	-0.7	-6.6
COc1ccc(NCc2ccc([N+](=O)[O-])s2)c(OC)c1	16.6	0.2	97.9*	.	18.4	198.8
O=C(Nc1cccc(Cl)c1)C1CCCN(S(=O)(=O)c2cnc[nH]2)C1 (configuration not stated)	.	-0.7	-35.0	3.0	3.8	-2.8
Nc1ccc(N2CCCCCC2)cc1	.	.	98.5*	.	.	40.9
Cc1ccc(NS(=O)(=O)c2c(C(=O)N3CCCCCC3)c(C)n(C)c2C)c(Cl)c1	3.2	0.7	2.0	1.5	-1.2	72.5
CCCCNC(=O)c1onc(CSc2ccc(C)c(C)c2)c1C(=O)O	.	0.1	98.1*	5.2	1.6	-0.9
COc1ccc(CN2C(=O)C3C4C=CC(C4)C3C2=O)cc1 (configuration not stated)	-2.3	0.9	99.9*	-3.4	0.5	14.5
CCN1C(=O)/C(=C\c2ccc(F)cc2)N=C1SCC(=O)NCc1ccco1	-3.4	2.4	95.3*	1.5	0.6	-8.0
C[C@@H]1CN([C@H](C)CO)C(=O)c2ccccc2-c2ccccc2CO[C@@H]1CN(C)C(=O)CCN(C)C	.	.	.	1.2	.	.
Cc1c(C)c(C)c(C(=O)CCc2cccc(NC(=O)CCC(=O)O)c2)c(C)c1C	-1.0	0.4	95.5*	-2.3	1.6	-0.5
CCC(=O)N(C)C[C@@H]1[C@@H](c2ccc(-c3ccccc3F)cc2)[C@H](CO)N1C(C)=O	.	.	.	6.3	.	.
Nc1nn2cc(-c3ccccc3)nc2c2ccccc12	-6.1	-2.9	95.4*	-0.3	-7.2	38.6
C[C@@H]1CCCCO[C@H](CN(C)C(=O)Nc2ccc3c(c2)OCO3)[C@H](C)CN([C@H](C)CO)C(=O)c2cc(NC(=O)c3ccccc3)ccc2O1	.	.	.	-1.2	.	.
CN1CCN(C(=O)C[C@@H]2CC[C@H]3[C@@H](COc4ccc(NC(=O)c5cscn5)cc4C(=O)N3C)O2)CC1	.	.	.	2.1	.	.
CC(=O)c1ccc(OCC(O)CN2CC(C)OC(C)C2)cc1 (configuration not stated)	36.3	0.3	2.0	.	1.2	18.4
O=C(Nc1ccccc1C(=O)OCC(=O)N1CCc2ccccc2C1)c1ccco1	-0.6	-2.3	-1.8	.	-1.8	356.0*
CCOc1cccc(/C=N/NC(=O)c2ccc3c(c2)OCCO3)c1O	11.1	-1.2	90.3*	-3.3	-5.0	38.9
CCOC(=O)c1sc(N2C(=O)C(O)=C(C(=O)c3ccco3)C2c2cccc([N+](=O)[O-])c2)nc1C (configuration not stated)	-2.6	0.3	91.3*	11.7	-1.1	2.7
